Source: PubChem BioAssay AID1159580 (chemical genetic matrix, 2015)
Screen size: about 5,500 compounds; about 2,000 (36%) were called active. Not shown: some 18% with an inconclusive outcome. Cut-off read from the data, not from the text of the source: active = normalized growth mostly below about 0.91 (no sharp cut-off); inconclusive = no clear call, values can overlap the other calls; inactive = mostly above about 0.92. The list shows a part of the results.

Experiment: chemical genetic growth profiling, strain panel (AID 1159580);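 note: tested at 20 µM; growth read once vehicle control cultures reached saturation at 30 °C; 1 = growth at the plate median or of vehicle wells; lower values mean less growth of the strain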
Settings: growth OD
[1] = S. cerevisiae deletion strains, locus YAL013W, strain DEP1, active compounds read low
[2] = S. cerevisiae deletion strains, locus YBR229C, strain ROT2, active compounds read low
[3] = S. cerevisiae deletion strains, locus YDL101C, strain DUN1, active compounds read low
[4] = S. cerevisiae deletion strains, locus YDR150W, strain NUM1, active compounds read low
[5] = S. cerevisiae deletion strains, locus YEL061C, strain CIN8, active compounds read low
[6] = S. cerevisiae deletion strains, locus YGR078C, strain PAC10, active compounds read low
[7] = S. cerevisiae deletion strains, locus YHR030C, strain SLT2, active compounds read low
[8] = S. cerevisiae deletion strains, locus YHR087W, strain rtc3, active compounds read low
[9] = S. cerevisiae deletion strains, locus YJL187C, strain SWE1, active compounds read low
[10] = S. cerevisiae deletion strains, locus YJR043C, strain POL32, active compounds read low
[11] = S. cerevisiae deletion strains, locus YJR075W, strain HOC1, active compounds read low
[12] = S. cerevisiae deletion strains, locus YLR039C, strain RIC1, active compounds read low
[13] = S. cerevisiae deletion strains, locus YLR058C, strain SHM2 (second series), active compounds read low
[14] = S. cerevisiae deletion strains, locus YLR085C, strain ARP6, active compounds read low
[15] = S. cerevisiae deletion strains, locus YLR262C, strain YPT6, active compounds read low
[16] = S. cerevisiae deletion strains, locus YML094W, strain GIM5, active compounds read low
[17] = S. cerevisiae deletion strains, locus YMR219W, strain ESC1, active compounds read low
[18] = S. cerevisiae deletion strains, locus YMR263W, strain SAP30, active compounds read low
[19] = S. cerevisiae deletion strains, locus YNL128W, strain TEP1, active compounds read low
[20] = S. cerevisiae deletion strains, locus YNL153C, strain GIM3, active compounds read low
[21] = S. cerevisiae deletion strains, locus YNL298W, strain CLA4 (second series), active compounds read low
[22] = S. cerevisiae deletion strains, locus YNL322C, strain KRE1, active compounds read low
[23] = S. cerevisiae deletion strains, locus YNR030W, strain Alg12, active compounds read low
[24] = S. cerevisiae deletion strains, locus YPL055C, strain LGE1, active compounds read low
[25] = S. cerevisiae deletion strains, locus YPL241C, strain CIN2, active compounds read low
[26] = S. cerevisiae deletion strains, locus YPR135W, strain CTF4, active compounds read low

Measured: normalized growth

COc1ccc(-c2ccnc(SCC(=O)NCCSCc3ccco3)n2)cc1
inactive: [1] 1.01 | [2] 0.998 | S. cerevisiae deletion strains, locus YCL061C, strain MRC1, active compounds read low 1.01 | [3] 1 | [4] 0.991 | [5] 1 | [6] 1.01 | [7] 1.09 | [8] 0.998 | [9] 1.02 | [10] 1 | [11] 0.991 | [12] 0.999 | [13] 1 | [14] 0.98 | [15] 1.03 | [16] 1 | [17] 1.01 | [18] 1.01 | S. cerevisiae deletion strains, locus YMR307W, strain GAS1, active compounds read low 0.993 | [19] 0.999 | [20] 1.02 | [21] 1.01 | [22] 1.01 | [23] 1.01 | S. cerevisiae deletion strains, locus YOL006C, strain TOP1, active compounds read low 1.03 | [24] 1.02 | [25] 1.01 | [26] 1.03 | S. cerevisiae strains, strain wild type, active compounds read low 1

O=C(NCCSCc1ccco1)c1ccc(Cl)cc1
inactive: [1] 0.976 | [2] 0.991 | [3] 0.976 | [4] 0.815 | [5] 0.994 | [6] 0.989 | [8] 1 | [9] 1 | [10] 0.975 | [11] 1.05 | S. cerevisiae deletion strains, locus YKL190W, strain CNB1, active compounds read low 1 | [13] 0.96 | [14] 1 | [16] 0.989 | [17] 0.98 | [18] 0.981 | [19] 0.983 | [20] 0.984 | [21] 0.968 | [22] 0.988 | [23] 0.982 | [24] 0.962 | [25] 0.975 | [26] 1.02
active: [7] 0.587 | [12] 1.31 [resistant] | [15] 1.19 [resistant]
